From PubChem BioAssay (EPA / NIEHS) come the findings set out here.

In general, AC50 refers to the concentration giving half of the maximal activity seen.

Where “and” joins values, the source holds several entries; their conditions need not be identical. Equal values may be shown once. More than one record can exist for a structure, and the calls need not agree. Calls of active or inactive are those of the source. The calls were made as follows: active = hit-call score of the fitted dose curve at least 0.9, where 1 is the maximum; inactive = score below 0.9.

What all share (conditions): mRNA level, 48 h; actives raise or lower the signal
Read-out in test [1]: catalase (CAT), CAT (gene 847)
Nature of the test: LTEA_HepaRG_CAT: Life Technologies and Expression Analysis (LTEA) Assay for catalase (CAT) using HepaRG (AID 2283452). The method in brief:
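HepaRG cells in serum-free induction medium, 0.5% DMSO vehicle, exposed 48 h in duplicate over 8 half-log concentrations from 100 uM. CAT mRNA measured by qRT-PCR, normalized to ACTB, GAPDH, POLR2A; bidirectional fit versus DMSO.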

Read-out in test [2]: flavin-containing dimethylaniline monooxygenases 3 (FMO3), FMO3 (gene 2328)
As to the kind of experiment: LTEA_HepaRG_FMO3: Life Technologies and Expression Analysis (LTEA) Assay for flavin-containing dimethylaniline monooxygenases 3 (FMO3) using HepaRG (AID 2283453). The method, boiled down: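 Differentiated HepaRG cells in serum-free induction medium, exposed 48 h in duplicate to 8 half-log concentrations up to 100 uM in 0.5% DMSO. FMO3 mRNA by qRT-PCR, normalized to ACTB, GAPDH, POLR2A; bidirectional fit vs DMSO.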

Read-out in test [3]: Cytochrome P450 (CYP1A1), CYP1A1 (gene 1543)
As to the kind of experiment: LTEA_HepaRG_CYP1A1: Life Technologies and Expression Analysis (LTEA) Assay for Cytochrome P450 (CYP1A1) using HepaRG (AID 2283454). The method, boiled down: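 CYP1A1 transcript levels measured by Fluidigm qRT-PCR against three housekeeping genes, 48 h after chemical dosing of human HepaRG cells (highest concentration 100 uM, half-log steps, 0.5% DMSO vehicle). Gain or loss of signal fitted relative to DMSO.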

Read-out in test [4]: CFLAR gene, CFLAR (gene 8837)
Nature of the test: LTEA_HepaRG_CFLAR: Life Technologies and Expression Analysis (LTEA) Assay for CFLAR gene using HepaRG (AID 2283455). The method, boiled down: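 Differentiated HepaRG cells in serum-free induction medium were exposed 48 h in duplicate to eight half-log concentrations up to 100 uM in 0.5% DMSO; mRNA measured by TaqMan qRT-PCR, normalized to ACTB, GAPDH, POLR2A; bidirectional fitting versus DMSO.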

Read-out in test [5]: Forkhead box O1 (FOXO1), FOXO1 (gene 2308)
As to the kind of experiment: LTEA_HepaRG_FOXO1: Life Technologies and Expression Analysis (LTEA) Assay for Forkhead box O1 (FOXO1) using HepaRG (AID 2283456). The method in brief:
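Differentiated HepaRG cells, in serum-free induction medium with 0.5% DMSO, exposed 48 h in duplicate to 8-point half-log series from 100 uM. FOXO1 mRNA measured by TaqMan qRT-PCR, normalized to ACTB, GAPDH, POLR2A; bidirectional fit versus DMSO.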

Read-out in test [6]: Forkhead box O3 (FOXO3), FOXO3 (gene 2309)
As to the kind of experiment: LTEA_HepaRG_FOXO3: Life Technologies and Expression Analysis (LTEA) Assay for Forkhead box O3 (FOXO3) using HepaRG (AID 2283459). The method, boiled down:
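Differentiated human HepaRG cells, 48 h post-plating, exposed in duplicate for 48 h in serum-free induction medium; 8-point half-log series from 100 uM in 0.5% DMSO. FOXO3 mRNA by TaqMan qRT-PCR, normalized to ACTB/GAPDH/POLR2A; bidirectional fit versus DMSO.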

Read-out in test [7]: ABC Transporter (ABCB1), ABCB1 (gene 5243)
As to the kind of experiment: LTEA_HepaRG_ABCB1: Life Technologies and Expression Analysis (LTEA) Assay for ABC Transporter (ABCB1) using HepaRG (AID 2283460). The method, boiled down: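 HepaRG cells exposed in duplicate for 48 h in serum-free induction medium to eight half-log concentrations up to 100 uM in 0.5% DMSO. ABCB1 mRNA quantified by qRT-PCR, normalised to ACTB, GAPDH and POLR2A; fitted bidirectionally versus DMSO.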

Read-out in test [8]: growth arrest and DNA damage 45 (GADD45B), GADD45B (gene 4616)
As to the kind of experiment: LTEA_HepaRG_GADD45B: Life Technologies and Expression Analysis (LTEA) Assay for growth arrest and DNA damage 45 (GADD45B) using HepaRG (AID 2283461). The method, boiled down: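 Transcript level quantified by Fluidigm TaqMan qRT-PCR with three housekeeping genes for normalization, analyzed for up- or down-regulation against 0.5% DMSO. HepaRG cultures dosed 48 h at eight half-log concentrations up to 100 uM, duplicates.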

Read-out in test [9]: ABC Transporter (ABCC3), ABCC3 (gene 8714)
Nature of the test: LTEA_HepaRG_ABCC3: Life Technologies and Expression Analysis (LTEA) Assay for ABC Transporter (ABCC3) using HepaRG (AID 2283462). The method, boiled down: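 Transcript level by TaqMan qRT-PCR, normalised to three housekeeping genes, fitted in both directions relative to vehicle. Chemicals tested in duplicate at eight half-log concentrations up to 100 uM for 48 h on HepaRG cells (0.5% DMSO).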

Read-out in test [10]: ABC Transporter (ABCB11), ABCB11 (gene 8647)
As to the kind of experiment: LTEA_HepaRG_ABCB11: Life Technologies and Expression Analysis (LTEA) Assay for ABC Transporter (ABCB11) using HepaRG (AID 2283463). The method, boiled down:
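Differentiated human HepaRG cells in serum-free induction medium, dosed in duplicate for 48 h. Eight-point half-log series from 100 uM in 0.5% DMSO; ABCB11 mRNA by qRT-PCR, normalized to ACTB, GAPDH, POLR2A, fitted bidirectionally versus DMSO.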

Read-out in test [11]: ABC Transporter (ABCC2), ABCC2 (gene 1244)
Nature of the test: LTEA_HepaRG_ABCC2: Life Technologies and Expression Analysis (LTEA) Assay for ABC Transporter (ABCC2) using HepaRG (AID 2283464). The method in brief: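 Endpoint is ABCC2 transcript level from qRT-PCR, normalized to three housekeeping genes and fitted bidirectionally relative to DMSO. Human HepaRG cells received test chemical for 48 h at up to 100 uM (8 points, half-log steps, 0.5% DMSO), duplicate wells.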

Read-out in test [12]: Broad substrate specificity ATP-binding cassette transporter ABCG2 (Homo sapiens) (UniProt Q9UNQ0)
As to the kind of experiment: LTEA_HepaRG_ABCG2: Life Technologies and Expression Analysis (LTEA) Assay for ABC Transporter (ABCG2) using HepaRG (AID 2283465). The method in brief:
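Differentiated HepaRG cells were exposed for 48 h in serum-free induction medium to 8 half-log concentrations, top 100 uM, in 0.5% DMSO. ABCG2 mRNA was measured by qRT-PCR, normalized to ACTB, GAPDH and POLR2A, with bidirectional fitting versus DMSO.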

Read-out in test [13]: ATP-citrate lyase (ACLY), ACLY (gene 47)
Nature of the test: LTEA_HepaRG_ACLY: Life Technologies and Expression Analysis (LTEA) Assay for ATP-citrate lyase (ACLY) using HepaRG (AID 2283466). The method, boiled down: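 Differentiated HepaRG cells exposed 48 h in serum-free induction medium to eight half-log concentrations up to 100 uM in 0.5% DMSO, duplicates. Transcript measured by Fluidigm TaqMan qRT-PCR, normalized to ACTB, GAPDH, POLR2A; bidirectional fit versus DMSO.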

Read-out in test [14]: Peroxisomal acyl-coenzyme A oxidase 1 (ACOX1) gene, ACOX1 (gene 51)
As to the kind of experiment: LTEA_HepaRG_ACOX1: Life Technologies and Expression Analysis (LTEA) Assay for Peroxisomal acyl-coenzyme A oxidase 1 (ACOX1) gene using HepaRG (AID 2283467). The method in brief: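 HepaRG cells, plated 48 h then switched to serum-free induction medium, were exposed in duplicate for 48 h to 8-point half-log concentrations up to 100 uM in 0.5% DMSO. ACOX1 mRNA was measured by qRT-PCR, normalized to ACTB/GAPDH/POLR2A, and fitted bidirectionally versus DMSO.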

Read-out in test [15]: Alkaline Phosphatase, Placental (ALPP) gene, ALPP (gene 250)
Nature of the test: LTEA_HepaRG_ALPP: Life Technologies and Expression Analysis (LTEA) Assay for Alkaline Phosphatase, Placental (ALPP) gene using HepaRG (AID 2283468). The method, boiled down: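 ALPP transcript level, measured by qRT-PCR and normalized to three housekeeping genes (ACTB, GAPDH, POLR2A), after 48 h dosing of differentiated HepaRG in serum-free induction medium. Top concentration 100 uM with half-log dilutions (8 points, 0.5% DMSO, duplicates); bidirectional fitting relative to DMSO.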

Read-out in test [16]: Bcl-2 (BAD) gene, BAD (gene 572)
As to the kind of experiment: LTEA_HepaRG_BAD: Life Technologies and Expression Analysis (LTEA) Assay for Bcl-2 (BAD) gene using HepaRG (AID 2283469). The method, boiled down: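 Differentiated HepaRG cells were exposed in duplicate in 0.5% DMSO for 48 h to eight-point half-log concentrations up to 100 uM. BAD mRNA was measured by Fluidigm TaqMan qRT-PCR, normalized to ACTB, GAPDH and POLR2A, and fitted bidirectionally against DMSO.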

Read-out in test [17]: Bcl-2 (BAX) gene, BAX (gene 581)
Nature of the test: LTEA_HepaRG_BAX: Life Technologies and Expression Analysis (LTEA) Assay for Bcl-2 (BAX) gene using HepaRG (AID 2283470). The method, boiled down:
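Differentiated HepaRG cells exposed 48 h in serum-free induction medium, eight half-log concentrations from 100 uM, in duplicate, 0.5% DMSO vehicle. BAX mRNA by TaqMan qRT-PCR, normalised to ACTB, GAPDH and POLR2A.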

Sequence of Broad substrate specificity ATP-binding cassette transporter ABCG2 (Homo sapiens) (Q9UNQ0 whole entry, looked up): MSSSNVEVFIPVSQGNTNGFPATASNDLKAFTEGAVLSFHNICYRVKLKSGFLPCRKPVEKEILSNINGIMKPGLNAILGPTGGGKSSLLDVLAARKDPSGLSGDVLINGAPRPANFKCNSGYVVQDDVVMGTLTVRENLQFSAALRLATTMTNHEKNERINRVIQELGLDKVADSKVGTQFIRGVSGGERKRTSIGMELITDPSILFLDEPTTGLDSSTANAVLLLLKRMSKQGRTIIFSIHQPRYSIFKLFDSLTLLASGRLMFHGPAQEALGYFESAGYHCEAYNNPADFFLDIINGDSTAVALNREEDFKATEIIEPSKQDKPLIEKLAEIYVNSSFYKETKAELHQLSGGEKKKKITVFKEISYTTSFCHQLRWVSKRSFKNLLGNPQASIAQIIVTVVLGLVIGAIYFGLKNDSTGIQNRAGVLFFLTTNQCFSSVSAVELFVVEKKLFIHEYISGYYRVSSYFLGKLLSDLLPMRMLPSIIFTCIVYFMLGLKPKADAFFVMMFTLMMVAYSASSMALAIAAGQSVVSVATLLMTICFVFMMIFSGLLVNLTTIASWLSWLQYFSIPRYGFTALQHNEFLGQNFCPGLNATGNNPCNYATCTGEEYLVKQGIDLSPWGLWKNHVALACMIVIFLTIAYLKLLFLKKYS

As to `OCCOc1ccccc1`, the molecule was classed as inactive in test [1], in test [2], in test [4], in test [5], in [6] and in test [7]. Further, the molecule was classed as inactive in test [8], in [9], in [10], in test [11], in test [12] and in test [13]. The call in test [14], in [15], in [16] and in test [17] was inactive. Also, the AC50 in test [3] is 35.1 µM (active).

For the molecule `Oc1cc(Cl)ccc1Oc1ccc(Cl)cc1Cl`, the half-maximal activity concentration (AC50) in [2] is 85.1 µM (active); in [3], 77.3 µM (active) and 88.3 µM (active) and 79.3 µM (active); in test [6], 0.067 µM (active); in test [10] it was 73.3 µM (active) and 75.5 µM (active). The outcome in test [2], in test [4], in [5], in test [6], in test [7] and in test [8] was inactive. In addition, the outcome in test [9], in test [10], in test [11], in [12], in test [13] and in [14] was inactive. Also, the result in test [15], in test [16] and in test [17] was inactive.

With `O=S1OCC2C(CO1)C1(Cl)C(Cl)=C(Cl)C2(Cl)C1(Cl)Cl` (configuration not stated), the AC50 in [1] is 52.3 µM (active); in [2] it was 83.4 µM (active); in test [3], 50 µM (active); in test [10] it was 50 µM (active); in [13], 87.1 µM (active); in test [14], 53.9 µM (active). The molecule was called inactive in test [4], in test [5], in [6], in test [7], in test [8] and in test [9]. The molecule was classed as inactive in test [11], in test [12], in test [15], in test [16] and in [17].

As for `ClC1C(Cl)C(Cl)C(Cl)C(Cl)C1Cl` (configuration not stated), the outcome in [1], in test [2], in test [4], in [5], in test [6] and in [8] was inactive. The outcome in test [9], in test [10], in test [12], in [13], in test [14] and in [15] was inactive. Besides, the result in [16] and in test [17] was inactive. Besides, the AC50 was 27.3 µM (active) and 19.9 µM (active) in [3]; 1.54 µM (active) and 4.45 µM (active) in test [7]; 3.62 µM (active) in test [11]; 3.28 µM (active) in test [12].

In the case of `CC(C)N(C(=O)COc1nnc(C(F)(F)F)s1)c1ccc(F)cc1`, the AC50 was 40.7 µM (active) in test [2], 50 µM (active) in [3], 50 µM (active) in test [10] and 19.4 µM (active) in test [14]. In addition, the molecule was classed as inactive in test [4], in [5], in test [6], in test [7], in [8] and in test [9]. Also, the call in test [11], in test [12], in [13], in test [15], in test [16] and in [17] was inactive.
